MITF TRPM1 inh = reduces MITF-dependent TRPM1 promoter luciferase signal; SK-MEL-5 TRPM1 promoter luciferase, 24 h; inhibition, % at 12.5 µM; 0.83% of 330,000 active; AID 488899;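 active = mean inhibition across replicates of 60% or more, whatever share of single replicates reaches that level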
KKLEB cytotox = reduces viability of KKLEB cystic fibrosis airway cells; KKLEB CF airway cells viability, ATPlite luminescence, overnight; stronger effect = lower value; cells stimulated with P. aeruginosa culture filtrate; activity change (cytotoxicity), % at 5 µM; 0.36% of 360,000 active; AID 602141;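 active = corrected activity change at or below -50% at 5 µM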
Peg3 promoter = inhibitors of Peg3 promoter. HeLa PEG-Prom luciferase reporter, luminescence, overnight. inhibition, % at 20 µM. 1.7% of 360,000 active;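 active = inhibition of at least 50% at 20 µM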
CF NFkB block = cystic fibrosis NF-kB activation inhibition | KKLEB NF-kB-GFP reporter, PAF-induced, GFP fluorescence overnight | inhibition, % at 5 µM | 0.86% of 360,000 active;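 active = at least 50% inhibition at 5 µM, scaled per plate between neutral and stimulator controls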;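 note: PAF is a Pseudomonas aeruginosa culture filtrate used as stimulus; plate controls were PAF-stimulated DMSO wells for no effect and unstimulated DMSO wells for full effect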
ABHD5-PLIN5 inh = blocks binding of human ABHD5 to perilipin-5. Q00G26+Q8WTS1. Split G. princeps luciferase complementation, luminescence, 4 h. inhibition, % at 4 µM. 0.78% of 360,000 active. AID 602281;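 active = inhibition above the mean inhibition across every tested compound plus 3 SD, cut at about 22% in these data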;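 note: 0% = DMSO only wells and the 100% control is not disclosed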
Target sequence (Q00G26 whole entry, looked up): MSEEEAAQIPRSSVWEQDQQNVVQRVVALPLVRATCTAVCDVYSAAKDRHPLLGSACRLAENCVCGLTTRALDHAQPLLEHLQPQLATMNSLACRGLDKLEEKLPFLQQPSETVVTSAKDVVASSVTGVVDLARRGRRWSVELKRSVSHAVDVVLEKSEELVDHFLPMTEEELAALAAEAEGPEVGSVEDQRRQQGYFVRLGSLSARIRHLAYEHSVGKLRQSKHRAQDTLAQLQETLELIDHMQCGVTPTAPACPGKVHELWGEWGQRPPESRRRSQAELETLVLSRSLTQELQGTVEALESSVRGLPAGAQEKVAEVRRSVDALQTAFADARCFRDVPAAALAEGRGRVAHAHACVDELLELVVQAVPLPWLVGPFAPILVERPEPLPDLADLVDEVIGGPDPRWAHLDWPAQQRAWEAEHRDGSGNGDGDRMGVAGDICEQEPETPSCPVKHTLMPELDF
Target sequence (Q8WTS1 whole entry, looked up): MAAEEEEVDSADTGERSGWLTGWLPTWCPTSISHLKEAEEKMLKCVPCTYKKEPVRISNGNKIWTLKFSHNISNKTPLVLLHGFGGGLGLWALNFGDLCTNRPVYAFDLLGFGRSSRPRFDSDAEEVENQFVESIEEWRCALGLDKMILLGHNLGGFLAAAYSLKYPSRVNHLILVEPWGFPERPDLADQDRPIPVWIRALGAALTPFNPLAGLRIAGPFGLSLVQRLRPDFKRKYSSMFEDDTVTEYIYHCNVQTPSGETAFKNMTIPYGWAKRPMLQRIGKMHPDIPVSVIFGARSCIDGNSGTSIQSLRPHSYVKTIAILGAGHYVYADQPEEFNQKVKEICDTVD
HIF-2a block = HIF-2a inhibition | 786-0 RCC cells HIF-2a reporter, luciferase luminescence, overnight | AID 624352 | inhibition, % at 18.8 µM | 0.72% of 360,000 active;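 active = inhibition of the luminescence signal of 40% or more relative to plate controls, in a single-dose primary screen at 18.75 µM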
Mdm2-MdmX confirm = Mdm2/MdmX (human) interaction inhibition, confirmed; shares compounds with HIF-2a block; inhibition, % at 8 µM; SaOS-2 split-luciferase Mdm2/MdmX complementation, luminescence; 99% of 740 active;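 active = mean inhibition of the luminescence signal across two replicates at or above 26 percent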
HIF-2a inh conf = HIF-2a inhibition, single concentration confirmation | AID 651580 | 56% of 1,800 active | 786-0 RCC cells, HIF-2a luciferase reporter luminescence, overnight | inhibition, % at 18.8 µM | shares compounds with HIF-2a block;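 active = mean inhibition across four replicates of at least 40 percent at the single tested concentration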
HIF-1a cs = HIF-1a inhibition counter-screen for HIF-2a hits. AID 651589. MiaPaCa-2 HIF-1a luciferase reporter, desferoxamine, overnight. 72% of 1,800 active. inhibition, % at 18.8 µM. shares compounds with HIF-2a block;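 active = mean inhibition of the reporter signal across four replicates at the single tested dose of 50% or more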
* hit, by the source's call; ? = inconclusive; nt = no result given. This is a sample that favours compounds with a hit; in the whole collection about 3.1% have one here.

SMILES | MITF TRPM1 inh | KKLEB cytotox | Peg3 promoter | CF NFkB block | ABHD5-PLIN5 inh | HIF-2a block | HIF-2a inh conf | HIF-1a cs | others
Cc1cc(F)ccc1S(=O)(=O)Nc1ccccc1C(=O)Nc1ccccc1-c1nc2ccccc2[nH]1 | ? | -59* | 96* | 74* | -16 | 3 | nt | nt | Mdm2-MdmX confirm=97*
COc1ccc(NC(=S)NC(NC(=O)/C=C/c2ccccc2)C(Cl)(Cl)Cl)cc1 (stereo not given) | 7 | -3 | 53* | 3 | -13 | 66* | 8 | 30
c1ccc(CNc2nc(NCc3ccccc3)c3ccccc3n2)cc1 | 34 | -19 | 104* | -28 | 11 | 26 | nt | nt | Mdm2-MdmX confirm=103*
O=C(c1ccccc1)c1nn(-c2ccc(Cl)cc2)c(=O)cc1C(F)(F)F | 24 | -15 | 79* | -4 | -5 | 46* | -2 | 107* | Mdm2-MdmX confirm=103*
CCOc1cc(/C=N/NC(=O)C(N)=O)cc(Br)c1O | 0 | -6 | -2 | -3 | 14 | 23 | nt | nt
O=C(NCc1ccco1)c1cc(-c2ccccc2)nc2ccccc12 | -4 | 6 | 16 | -31 | 4 | -1 | nt | nt
COc1ccc2[nH]c3c(=O)n(/N=C/[C@H]4C(C)C=C(C)CC4C)c(=O)[nH]c3c2c1 (stereo not given in full) | 17 | -12 | 51* | 6 | 1 | 58* | -2 | 100*
CC(C)C1C(=O)N(Cc2cn(CCC3OCCCO3)nn2)CCS(=O)(=O)N1Cc1ccc(-c2ccc(F)nc2)cc1 (stereo not given) | nt | -16 | 14 | 46 | 0 | -17 | nt | nt
O=C(CCc1ccccc1)c1ccc2c(c1)OCCCO2 | -126 | -6 | -307 | -7 | -3 | -254 | nt | nt
C[C@@H](NC(=O)c1ncn2c1c(=O)[nH]c1cccnc12)c1ccccc1 | nt | 10 | 2 | -30 | -4 | 11 | nt | nt
COc1ccc(/C=C2\SC(N)=NC2=O)cc1 | 8 | -4 | -22 | 16 | 3 | -51 | nt | nt
Cc1nnc(NC(=O)Cn2nc(C)c3ccccc3c2=O)s1 | -10 | 6 | 16 | 0 | 2 | 12 | nt | nt
COC(=O)[C@H](CC(C)C)NC(=O)Cn1cnc2c(SC)nc(N)nc21 | 2 | 0 | -1 | -2 | -4 | 9 | nt | nt
CCOC(=O)c1c(-c2ccc(C)o2)csc1NC(=O)CN1CCOCC1 | 0 | -12 | 12 | 20 | 5 | 31 | nt | nt
Cc1cccc(Nc2nc(N)nc(CCl)n2)c1C | nt | -85* | 58* | 100* | -4 | -14 | nt | nt | Mdm2-MdmX confirm=103*
C=CCn1c(C)cc(C(=O)CSc2ccc(NC(C)=O)cc2)c1C | -23 | -8 | -94 | 8 | -5 | 50* | 67* | 43
Cc1nc2ccn(Cc3ccccc3)c(=O)c2cc1C(=O)N1CCN(c2ccccc2)CC1 | 4 | 8 | 17 | -22 | 12 | 19 | nt | nt
COc1ccc(/C=C2\SC(=S)N(CCCC(=O)Nc3ccc(O)cc3)C2=O)cc1 | 6 | 5 | -42 | -24 | 13 | 45* | nt | nt | Mdm2-MdmX confirm=103*
O=C(NCCc1ccc(C(F)(F)F)cc1)C1CCC(=O)N(CCc2cccc(F)c2)C1 (stereo not given) | -29 | -14 | -41 | 4 | 3 | -38 | nt | nt
CC(=O)Nc1ccc(NC(=O)c2sc3nc4n(c(=O)c3c2C)CCCCC4)cc1 | 10 | -4 | 25 | -3 | -7 | 80* | 90* | 90*
COP(=O)(CC(=O)c1ccccc1)CC(=O)c1ccccc1 | -10 | -2 | -9 | 19 | 3 | 12 | nt | nt
O=C(COC(=O)c1ccc[nH]c1=O)Nc1ccc(N2CCCCC2)cc1 | 78* | 0 | 29 | -1 | 0 | 91* | 95* | 74*
O=C1c2cc([N+](=O)[O-])ccc2-c2cc(Cl)c(NC(=O)C(F)(F)F)cc21 | 9 | 18 | -19 | -44 | -2 | -41 | nt | nt
CCCCOc1ccc(/C=C2/Sc3ccccc3C2=O)cc1 | 0 | 11 | -191 | -23 | 1 | -184 | nt | nt
COc1ccc(F)cc1S(=O)(=O)NC1CCCC1 | -8 | -6 | 7 | -3 | -2 | 6 | nt | nt
SMILES | MITF TRPM1 inh | KKLEB cytotox | Peg3 promoter | CF NFkB block | ABHD5-PLIN5 inh | HIF-2a block | HIF-2a inh conf | HIF-1a cs | others
CCOC(=O)CNC(=O)CSc1ncnc2c1cnn2Cc1ccccc1 | 6 | -9 | -3 | 15 | -9 | 48* | 20 | 16
Cc1ccc(Nc2c(-c3ccccn3)nc3cc(C)ccn23)cc1 | 64* | -33 | 39 | 43 | 6 | -14 | nt | nt | Mdm2-MdmX confirm=88*
CC(Oc1ccc(F)cc1)C(=O)Nc1cc(C(F)(F)F)ccc1-n1cncn1 (stereo not given) | 1 | 3 | -3 | -18 | -9 | 12 | nt | nt
Cc1nc2cc(-c3ccccc3)nn2c(C)c1CCC(=O)NC(C)c1ccc2c(c1)OCCO2 (stereo not given) | 19 | 0 | -36 | -12 | 10 | 66* | 79* | 45
CCOc1ccccc1NC(=O)N1CCC(C(=O)c2ccc(F)cc2)CC1 | -4 | 0 | 14 | -7 | 0 | 41* | -6 | 24
Cc1ccc(NC(=O)[C@@H]2CCCN2C(=O)[C@@H]2Cc3ccccc3CN2)c(C)c1 | 4 | -11 | -25 | 11 | 3 | -36 | nt | nt
CN(c1ccccc1)S(=O)(=O)c1ccc(C(=O)Nc2cccc(S(=O)(=O)N3CCOCC3)c2)cc1 | nt | -6 | 21 | 5 | -12 | 4 | nt | nt
CN(C)S(=O)(=O)c1ccc(C(=O)Nc2nnc(SCC(=O)N3CCOCC3)s2)cc1 | nt | 7 | -9 | -36 | 17 | -17 | nt | nt
COc1ccc(C(C(=O)NC2CCCCC2)N(C(=O)CCl)c2ccc(Cl)cc2)cc1 (stereo not given) | 79* | -99* | 74* | 97* | 6 | 27 | nt | nt | Mdm2-MdmX confirm=98*
COC(=O)CSc1ncnc2scc(-c3ccccc3)c12 | 10 | -24 | 14 | 35 | -1 | 17 | nt | nt
Cc1noc2ncnc(Sc3c(Cl)cccc3Cl)c12 | 35 | 6 | 97* | 16 | 5 | 43* | 23 | 95*
COc1ccc(NC(=O)CSc2nc(-c3ccc(C)cc3)cc(C(F)(F)F)c2C#N)cc1 | 3 | -25 | 10 | -4 | 0 | 6 | nt | nt
O=C(Nc1ccc(NC(=O)c2cccs2)cc1)c1ccc2c(c1)OCCO2 | 10 | 0 | 32 | 10 | 2 | 47* | 45* | 15
Cc1ccc(S(=O)(=O)Nc2c(C)n(C)n(-c3ccccc3)c2=O)cc1C(=O)NCc1ccccc1 | 2 | -20 | 10 | -27 | -2 | 3 | nt | nt

Bioassay records: PubChem, several laboratories
